Shown are actives, neighbours in structure and some others; about 8.7% of the full set was active somewhere.
G9a block: inhibitors of human histone lysine methyltransferase G9a; Q96KQ7; G9a H3K9 monomethylation, AlphaScreen, 2 h; Potency, µM (highest dose often 102 µM), without a hit: top-dose activity, negative = inhibition, usual class: inhibitors; 350,000 compounds, 8.8% hits; AID 504332; further: on the % scale 0 is the no-effect control and ±100 the full control effect; nearly all actives have a fitted effect of over 75% in size
Target sequence (Q96KQ7 913-1193 limits assumed): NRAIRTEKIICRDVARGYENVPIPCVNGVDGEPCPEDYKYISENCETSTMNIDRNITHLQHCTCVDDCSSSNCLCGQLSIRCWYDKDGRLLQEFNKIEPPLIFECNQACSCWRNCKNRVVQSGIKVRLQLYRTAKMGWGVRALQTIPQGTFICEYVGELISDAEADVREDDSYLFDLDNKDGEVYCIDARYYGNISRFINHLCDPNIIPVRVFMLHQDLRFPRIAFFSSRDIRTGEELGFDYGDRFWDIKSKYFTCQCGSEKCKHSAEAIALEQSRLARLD
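Quantitative HTS format: methyltransferase activity on a biotin-tagged H3K9 peptide is measured by AlphaScreen, using a rabbit anti-monomethyl-H3K9 antibody with streptavidin donor and anti-IgG acceptor beads. Final levels are 20 nM enzyme, 500 nM peptide, 20 uM SAM; 2 h RT.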
BAZ2B inh: BAZ2B (human) inhibition; Q9UIF8; AlphaScreen BAZ2B-H3K14Ac peptide displacement; Potency, µM (top dose mostly 114 µM), inactives show at the top dose activity change, negative = inhibition, actives largely listed as inhibitors; 360,000 compounds, 4.4% hits; further: on the % scale 0 is the no-effect control and ±100 the full control effect; nearly all actives have a fitted effect of over 60% in size
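Complex of BAZ2B and biotin-H3K14Ac (50 nM apiece) forms over 30 min at RT, then faces library compounds up to 110 uM for another 30 min; AlphaScreen beads added, 20 min dark incubation, luminescence read.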
12-LOX inh: blocks human arachidonate 12S-lipoxygenase; P18054; purified 12hLO, xylenol orange hydroperoxide absorbance; Potency, µM (titrated, usually from 108 µM), inactives show at the highest dose activity change, negative = inhibition, actives largely listed as inhibitors; 580,000 compounds, 1.1% hits; AID 1671190; further: on the % scale 0 is the no-effect control and ±100 the full control effect
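Hydroperoxide product was detected by ferrous iron/xylenol orange as the 573 to 405 nm absorbance ratio. Arachidonic acid at 40 uM (final) was turned over for 30 min at room temperature by 150 nM human 12hLO, pH 7.0 Hepes buffer, after 15 min compound preincubation.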
JMJD2A Tudor: JMJD2A Tudor domain (human) inhibition | O75164 | AlphaScreen JMJD2A-Tudor / H3K4me3 peptide binding | Potency, µM (top dose mostly 114 µM), inactives show at the top dose activity change, negative = inhibition, hits mostly inhibitors | 390,000 compounds, 4.4% hits; further: on the % scale 0 is the no-effect control and ±100 the full control effect; nearly all actives have a fitted effect of over 50% in size
HP1b chromo inh: inhibitors of HP1-beta chromodomain binding to methylated histone tails; AID 540317; AlphaScreen HP1-beta / biotin-H3K9me3 peptide binding; P83916; 390,000 compounds, 0.56% hits; Potency, µM (series often up to 114 µM), without a hit: at the highest dose activity change, negative = inhibition, actives largely listed as inhibitors; further: nearly all actives have a fitted effect of over 70% in size
Target sequence (P83916 whole entry, looked up): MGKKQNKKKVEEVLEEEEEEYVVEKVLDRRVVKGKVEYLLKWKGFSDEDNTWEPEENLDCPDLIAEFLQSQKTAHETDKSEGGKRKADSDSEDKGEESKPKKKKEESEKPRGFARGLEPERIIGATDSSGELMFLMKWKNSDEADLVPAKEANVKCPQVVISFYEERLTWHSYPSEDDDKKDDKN
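HP1-beta protein (50 nM final) preincubated 30 min at room temperature with biotinylated H3(1-18)K9me3 peptide (50 nM) in PBS pH 7.4, 0.01% Tween-20, then compound added for 30 min. AlphaScreen streptavidin donor/nickel chelate acceptor beads (10 ug/mL final), 30 min dark, luminescence read.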
Sfp inh: Sfp phosphopantetheinyl transferase inhibition | 310,000 compounds, 3.5% hits | Potency, µM, for inactives: largest response in the series, negative = inhibition, actives largely listed as inhibitors | Biochemical Sfp PPTase activity, qHTS;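 further: the enzyme is Sfp with the accession as filed and its product quenches rhodamine fluorescence; 0% = enzyme reaction without inhibitor and -100% = no enzyme wells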
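Sfp 15 nM + cpd, 15 min RT; start w/ rhodamine-CoA 5 uM, BHQ-2-YbbR 12.5 uM (final); 50 mM Hepes pH 7.6, 10 mM MgCl2, 0.01% NP-40, 0.01% BSA; read 525/598 nm at 0 and 30 min.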
* hit, by the source's call; [ ] = remark or other dose. The call rests on the fitted dose curve; in most records, active means well fitted curve in the direction sought with a large enough effect; inconclusive means small, poorly fitted or top-dose-only effect, or another doubt; inactive means no such curve, though single readings can be large; an effect the other way counts as inactive or inconclusive. Potency means the concentration at half of the fitted maximal effect.

Screening CC(C)CN(C(=O)CSc1nnc(-c2cccs2)n1N)c1c(N)n(Cc2ccccc2)c(=O)[nH]c1=O returned G9a block 50µM*, BAZ2B inh 7%, 12-LOX inh -5%, JMJD2A Tudor -8% and HP1b chromo inh 26%.
`Cc1ccc(NC(=O)CN2C(=O)N/C(=C/c3ccco3)C2=O)cc1` gave G9a block 0%[0.0925 µM], BAZ2B inh -7%, 12-LOX inh 5%, JMJD2A Tudor -33%, HP1b chromo inh 5% and Sfp inh 45µM*.
Screening FC(F)(F)c1ccccc1N/N=C1/CCc2ccccc21 returned 12-LOX inh 10µM*.
COc1cc(/C=C(\C#N)c2nc3ccccc3n2C)cc(OC)c1O was read as G9a block 22µM*, BAZ2B inh -36%, 12-LOX inh inconclusive, JMJD2A Tudor -26%, HP1b chromo inh 2% and Sfp inh 6%.
For CCN(CC(=O)Nc1c(F)cccc1F)C(=O)c1ccc(N2CCCC2)c([N+](=O)[O-])c1 the results were G9a block -38%, BAZ2B inh -34%, 12-LOX inh -2%, JMJD2A Tudor -26% and HP1b chromo inh -1%.
For O=C(COC(=O)/C=C/c1ccc(Br)o1)NC1CCCCC1 the results were G9a block 2%[12.7 µM], BAZ2B inh inconclusive, 12-LOX inh 25%, JMJD2A Tudor 79µM* and HP1b chromo inh 8%.
Cc1nn(C)c(-c2n[nH]c(=S)n2Cc2ccco2)c1Cl was read as G9a block 6.3µM*, BAZ2B inh -11%, 12-LOX inh inconclusive, JMJD2A Tudor 22µM*, HP1b chromo inh 11% and Sfp inh -16%.
For COc1ccc(-c2nc(C3CC3)nc3c2CN(C(=O)c2ccccn2)CC3)cc1 the results were 12-LOX inh -18%[6.33 µM].
CCCCn1c(=O)n(CC(=O)Nc2ccc(C)c(Cl)c2)c(=O)c2c1ncn2Cc1ccco1 was read as G9a block 25µM*, BAZ2B inh 4%, 12-LOX inh -3%, JMJD2A Tudor -4%, HP1b chromo inh 22% and Sfp inh inconclusive.
For CC(=O)Nc1ccc(NC(=O)c2cccc(N(C)C)c2)cc1 the results were 12-LOX inh 8%.
Screening CCn1cc(S(=O)(=O)N2CCC(Cc3nc(-c4cccnc4)n[nH]3)C2)cn1 (configuration not stated) returned 12-LOX inh 50%.
Cc1ccccc1CN1C(=O)c2ccccc2Sc2ccc(C(=O)NCCN3CCOCC3)cc21 was read as G9a block 5%, BAZ2B inh -29%, 12-LOX inh inconclusive, JMJD2A Tudor -32%, HP1b chromo inh 36% and Sfp inh -2%.
Screening CCN(CC)c1ccc(S(=O)(=O)N2CCOCC2)cc1NC(=O)COC(=O)/C=C/c1ccc(C)o1 returned G9a block 45µM*, BAZ2B inh -29%, 12-LOX inh -15%, JMJD2A Tudor -24% and HP1b chromo inh 6%.
Screening COC(=O)CC1=NN(c2ccccc2)C(=O)/C1=C\c1ccc(OC)cc1 returned G9a block 20µM*, BAZ2B inh inconclusive, 12-LOX inh inconclusive, JMJD2A Tudor -30%, HP1b chromo inh -10% and Sfp inh 8%.
CCOc1cccc(C(=O)NC(=S)Nc2ccccc2)c1 was read as G9a block inconclusive, BAZ2B inh inconclusive, 12-LOX inh 14µM*, JMJD2A Tudor inconclusive, HP1b chromo inh inconclusive and Sfp inh -27%.
For CCCOc1ccc(C(=O)Nc2ccccc2[N+](=O)[O-])cc1 the results were 12-LOX inh inconclusive, JMJD2A Tudor 56µM* and HP1b chromo inh inconclusive.
Screening Fc1c(F)c(F)c(N/N=C/c2c[nH]c3ccccc23)c(F)c1F returned G9a block inconclusive, BAZ2B inh inconclusive, 12-LOX inh inconclusive, JMJD2A Tudor inconclusive, HP1b chromo inh -25% and Sfp inh 2%.

Compound activity: PubChem, National Center for Advancing Translational Sciences (NCATS)
